Experimental data published in PubChem BioAssay (NCATS).
Several values for one entry are separate records, joined by “and”; a condition that tells them apart may be missing. Equal entries are not always repeated. Unmarked numbers belong to inactive results. Results filed as inconclusive are left out. Where a structure was tested more than once in an assay, its records may differ in their call. Activity calls are given as the source filed them. Calls come from the whole dose curve; as a rule, active = well fitted curve in the direction sought with a large enough effect; inconclusive = small, poorly fitted or top-dose-only effect, or another doubt; inactive = no such curve, though single readings can be large; an effect the other way counts as inactive or inconclusive.

Key:
[1] = target: Cytochrome P450 2C9 (Homo sapiens) (UniProt P11712); assay: qHTS Assay for Inhibitors and Substrates of Cytochrome P450 2C9 (AID 883); note: nearly all actives have a fitted effect of over 60% in size; note: potency is the fitted concentration of half-maximal effect; for activity change, negative = inhibition: % is set by controls: 0 for no effect and ±100 for the full control effect
How it was run: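 A luminogenic readout tracked human CYP2C9 (10nM) converting deoxyluciferin (100uM, at KM) in 25mM KPO4 during 60 min at 37C with regenerated NADPH. Values normalized to 57uM sulphaphenazole as complete inhibition.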

[2] = target: Cytochrome P450 3A4 (Homo sapiens) (UniProt P08684); assay: qHTS Assay for Inhibitors and Substrates of Cytochrome P450 3A4 (AID 884); note: nearly all actives have a fitted effect of over 50% in size; note: potency is the fitted concentration of half-maximal effect; for activity change, negative = inhibition: series mostly up to about 57 µM; % is set by controls: 0 for no effect and ±100 for the full control effect
How it was run: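 20 nM human CYP3A4 with 25 uM Luciferin-PPXE (at KM) in 200 mM KPO4, preincubated 10 min with compound; NADPH regeneration started a 60 min RT reaction. Luciferin detected by luminescence, normalized to 57 uM ketoconazole as full inhibition.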

[3] = target: Cytochrome P450 3A4 (Homo sapiens) (UniProt P08684); assay: qHTS Assay for Activators of Cytochrome P450 3A4 (AID 885); note: nearly all actives have a fitted effect of over 65% in size
How it was run: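 20nM CYP3A4 + 25uM Luciferin-PPXE (=KM), 200mM KPO4; cpd 10 min RT; NADPH regen, 60 min RT; stop w/ detection buffer, 20 min; luminescence. Normalized to 57 uM ketoconazole.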

[4] = target: Cytochrome P450 2D6 (Homo sapiens) (UniProt P10635); assay: qHTS Assay for Inhibitors and Substrates of Cytochrome P450 2D6 (AID 891);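 note: luciferin methyl ether substrate demethylated by CYP2D6 with NADPH regeneration; % is set by controls: 0 for no effect and ±100 for the full control effect; nearly all actives have a fitted effect of over 60% in size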
How it was run: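 Human CYP2D6 (5 nM) with 30 uM Luciferin-ME EGE (at Km) in 100 mM KPO4, compound preincubated 10 min, then NADPH regeneration system for 60 min at room temperature. Luciferin read by luminescence; normalized to 1.43 uM quinidine.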

[5] = target: Cytochrome P450 2C19 (Homo sapiens) (UniProt P33261); assay: qHTS Assay for Inhibitors and Substrates of Cytochrome P450 2C19 (AID 899); note: nearly all actives have a fitted effect of over 60% in size; note: potency is the fitted concentration of half-maximal effect
How it was run: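 NADPH-dependent conversion of Luciferin-H EGE (10uM, at KM) by 5nM enzyme in 50mM KPO4, 60 min at 37C following 10 min compound preincubation. Stopped with luciferin detection buffer; luminescence read after 20 min.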

Sequence of Cytochrome P450 3A4 (Homo sapiens) (P08684 whole entry, looked up): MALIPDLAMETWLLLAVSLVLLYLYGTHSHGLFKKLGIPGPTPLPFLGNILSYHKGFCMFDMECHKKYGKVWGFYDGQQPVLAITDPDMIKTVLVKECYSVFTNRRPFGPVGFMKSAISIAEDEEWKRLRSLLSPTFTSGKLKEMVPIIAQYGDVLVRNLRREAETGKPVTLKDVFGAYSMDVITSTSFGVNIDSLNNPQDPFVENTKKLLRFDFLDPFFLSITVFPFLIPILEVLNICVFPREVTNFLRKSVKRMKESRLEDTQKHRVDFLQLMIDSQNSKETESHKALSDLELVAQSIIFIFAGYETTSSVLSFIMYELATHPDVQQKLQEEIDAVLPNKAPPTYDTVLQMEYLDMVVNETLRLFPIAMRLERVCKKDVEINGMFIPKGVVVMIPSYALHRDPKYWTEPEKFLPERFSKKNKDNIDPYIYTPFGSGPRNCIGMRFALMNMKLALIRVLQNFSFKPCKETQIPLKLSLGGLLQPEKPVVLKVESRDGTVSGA
Sequence of Cytochrome P450 2D6 (Homo sapiens) (P10635 whole entry, looked up): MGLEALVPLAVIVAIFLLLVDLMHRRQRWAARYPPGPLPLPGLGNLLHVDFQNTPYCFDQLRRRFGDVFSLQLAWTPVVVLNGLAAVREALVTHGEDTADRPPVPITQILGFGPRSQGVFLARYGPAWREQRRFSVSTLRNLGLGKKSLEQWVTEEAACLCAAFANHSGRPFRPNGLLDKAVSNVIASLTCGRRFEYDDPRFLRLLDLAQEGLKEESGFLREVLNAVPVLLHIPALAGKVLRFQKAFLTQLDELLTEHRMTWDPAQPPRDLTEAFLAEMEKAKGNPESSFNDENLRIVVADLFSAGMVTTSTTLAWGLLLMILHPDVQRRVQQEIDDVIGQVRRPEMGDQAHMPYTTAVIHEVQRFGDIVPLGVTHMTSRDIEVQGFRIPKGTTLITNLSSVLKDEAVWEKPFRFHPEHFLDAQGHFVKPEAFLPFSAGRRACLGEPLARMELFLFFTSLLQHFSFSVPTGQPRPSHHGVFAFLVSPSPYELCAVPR
Sequence of Cytochrome P450 2C9 (Homo sapiens) (P11712 whole entry, looked up): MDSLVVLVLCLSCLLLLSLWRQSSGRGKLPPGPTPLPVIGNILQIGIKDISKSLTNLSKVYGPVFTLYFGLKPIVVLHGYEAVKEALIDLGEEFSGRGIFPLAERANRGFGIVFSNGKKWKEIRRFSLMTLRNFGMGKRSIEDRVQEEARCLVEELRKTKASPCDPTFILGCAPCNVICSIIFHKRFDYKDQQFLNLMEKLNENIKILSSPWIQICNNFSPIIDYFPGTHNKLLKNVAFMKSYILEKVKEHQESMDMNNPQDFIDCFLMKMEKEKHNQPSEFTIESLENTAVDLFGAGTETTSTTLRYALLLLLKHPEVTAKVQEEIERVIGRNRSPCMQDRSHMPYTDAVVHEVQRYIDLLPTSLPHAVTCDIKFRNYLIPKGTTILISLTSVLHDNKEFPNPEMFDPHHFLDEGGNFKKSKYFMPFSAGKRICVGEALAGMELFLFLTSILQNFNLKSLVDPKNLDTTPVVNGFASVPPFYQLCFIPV
Sequence of Cytochrome P450 2C19 (Homo sapiens) (P33261 whole entry, looked up): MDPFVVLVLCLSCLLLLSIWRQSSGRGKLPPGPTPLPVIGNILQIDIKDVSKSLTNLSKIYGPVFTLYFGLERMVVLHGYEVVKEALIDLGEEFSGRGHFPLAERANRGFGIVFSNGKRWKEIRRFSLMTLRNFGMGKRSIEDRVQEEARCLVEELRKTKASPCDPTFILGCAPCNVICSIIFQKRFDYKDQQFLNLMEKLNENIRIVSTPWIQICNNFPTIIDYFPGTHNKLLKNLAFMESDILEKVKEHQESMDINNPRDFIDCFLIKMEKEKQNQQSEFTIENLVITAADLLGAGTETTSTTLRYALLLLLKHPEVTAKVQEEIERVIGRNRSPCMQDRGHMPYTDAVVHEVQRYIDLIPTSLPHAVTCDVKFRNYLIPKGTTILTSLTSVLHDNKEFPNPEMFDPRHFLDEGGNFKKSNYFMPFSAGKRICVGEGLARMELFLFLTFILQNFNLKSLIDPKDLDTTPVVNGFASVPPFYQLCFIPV

`C=C(C)C(=O)OCC1CN2C(CCC(C)C2c2ccc(Br)cc2)C(=O)O1` (stereo unspecified) was tested, and the Potency [1] was “inactive”, the Potency [2] was 3.16 µM (active) and the activity change, negative = inhibition [2] was -21.6% [at 11.4 µM]. For the same compound, the activity change, positive = activation [3] was -55% [at 11.4 µM] and -73.8% [at 11.4 µM], the Potency [4] was “inactive” and the Potency [5] was “inactive”.

In the case of `COc1ccc(OC2C=CC(C#Cc3ccccc3)OC2CO)cc1` (stereo unspecified), the Potency [1] is reported as “inactive”, the Potency [2] is reported as 3.98 µM (active) and the activity change, positive = activation [3] is reported as -79.3% [at 11.4 µM].

For `CC(=O)OCC1OC(c2cc(C)cc(C)c2)C=CC1OC(C)=O` (stereo unspecified), the Potency [1] was “inactive”, the Potency [2] was 3.16 µM (active) and the activity change, positive = activation [3] was -86.4% [at 11.4 µM]. The Potency [4] was “inactive”.

With `Cc1ccc(S(=O)(=O)N[C@H]2COC(=O)C/C=C\[C@@H](C)COC(=O)C/C=C\[C@@H]2C)cc1` the Potency [1] was “inactive”, the Potency [2] was 3.16 µM (active) and the activity change, positive = activation [3] was -68.8% [at 11.4 µM].

`COc1cccc([C@H]2Oc3ccc(OC)cc3/C(=N\O[C@@H](C)c3cn([C@H](CO)Cc4ccccc4)nn3)[C@@H]2O)c1` was tested, and the Potency [1] was 1.58 µM (active), the Potency [2] was 3.16 µM (active) and 3.98 µM (active) and the activity change, positive = activation [3] was -102% [at 11.4 µM] and -98.9% [at 11.4 µM].

For `COc1ccc(/C=C/N(CCc2ccc(OC)c(OC)c2)C(C)=O)cc1`, the Potency [1] was 3.16 µM (active), the Potency [2] was 2 µM (active) and the activity change, positive = activation [3] was -88.6% [at 11.4 µM]. The Potency [4] was “inactive” and the Potency [5] was 0.794 µM (active).

With `C/C(CCN1CCCCc2nc(C)c(C)cc21)=N\O[C@@H](C)c1cc(-c2c(C)cc(C)cc2C)no1` the Potency [1] was 2.51 µM (active), the Potency [2] was 3.98 µM (active) and the activity change, positive = activation [3] was -65.9% [at 11.4 µM].

With `CC(=O)c1ccc(C2C=CC(Oc3ccc(F)cc3C)C(CO)O2)cc1` (stereo unspecified) the Potency [1] was “inactive”, the Potency [2] was 3.16 µM (active) and the activity change, positive = activation [3] was -76.9% [at 11.4 µM]. For the same compound, the Potency [4] was “inactive”.

In the case of `C=CCCC/C=C(/C)C(OCc1ccc(OC)cc1)C(CC/C=C(\C)C(N)=O)OC` (stereo unspecified), the Potency [1] is reported as “inactive”, the Potency [2] is reported as 3.98 µM (active) and the activity change, positive = activation [3] is reported as -96.8% [at 11.4 µM].

`CCOC(=O)[C@]1(C(NC(=O)OC)c2cccc(F)c2)CCCC1=O` (stereo partly specified) was tested, and the Potency [1] was “inactive” and the activity change, negative = inhibition [2] was -16.9% [at 11.4 µM].
